Screening results from PubChem BioAssay.
Shown are actives, neighbours in structure and some others; about 9.4% of the full set was active somewhere.
HTT aggregate: mutant huntingtin aggregation inhibition | PC12 HttQ103-GFP aggregates, Acumen cytometry, 40 h | Potency, µM (titrated, usually from 46.1 µM), without a hit: top-dose activity change, negative = inhibition, hits mostly inhibitors | hit rate 1.1% among 220,000 | AID 1688; also: potency is read from the fitted curve at half-maximal effect; % is scaled to controls: 0 for no effect and ±100 for the full control effect; nearly all actives have a fitted effect of over 60% in size
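Quantitative HTS on tebufenozide-induced (100 nM) PC12 cells stably expressing polyQ103 Huntingtin exon 1–GFP. Reduction of bright GFP aggregates, detected by laser scanning cytometry after lysis, identified actives across the titration.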
ALDH1A1 block: blocks purified human ALDH1A1 activity | P00352 | Potency, µM (doses to about 75.3 µM), without a hit: top-dose activity, negative = inhibition, hits mostly inhibitors | hit rate 7.3% among 220,000 | Purified ALDH1A1, NADH fluorescence, propionaldehyde substrate; active = well fitted inhibition curve with a large enough effect, not every such curve was filed as active; inconclusive = small, poorly fitted or top-dose-only effect, or another doubt; inactive = no such curve, though single readings can be large or run the other way;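 also: potency is read from the fitted curve at half-maximal effect; plate controls were no enzyme wells and a reference inhibitor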
Target sequence (P00352 whole entry, looked up): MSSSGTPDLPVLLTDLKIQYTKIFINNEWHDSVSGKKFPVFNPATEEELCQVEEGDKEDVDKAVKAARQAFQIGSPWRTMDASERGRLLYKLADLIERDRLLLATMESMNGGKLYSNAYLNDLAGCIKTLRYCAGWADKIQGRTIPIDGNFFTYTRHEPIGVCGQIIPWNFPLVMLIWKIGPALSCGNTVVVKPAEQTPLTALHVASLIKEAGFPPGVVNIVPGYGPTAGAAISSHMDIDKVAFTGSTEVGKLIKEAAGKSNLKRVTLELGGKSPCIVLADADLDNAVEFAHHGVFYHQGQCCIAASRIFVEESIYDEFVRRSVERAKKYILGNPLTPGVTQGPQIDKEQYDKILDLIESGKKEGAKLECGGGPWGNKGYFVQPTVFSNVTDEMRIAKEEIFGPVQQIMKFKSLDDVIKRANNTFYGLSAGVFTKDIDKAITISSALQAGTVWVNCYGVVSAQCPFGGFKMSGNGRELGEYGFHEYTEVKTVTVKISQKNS
IMPase cell inh: cell-permeable inhibitors of inositol monophosphatase (IMPase) | CHO-M1 cells, IP1 accumulation, HTRF TR-FRET ratio | P97697 | inhibition (IP1 accumulation), % at 46.1 µM | 120,000 tested, under 10 active; active = well fitted curve in the direction sought with a large enough effect in the signal ratio, not every such curve was filed as active; inconclusive = small, poorly fitted or top-dose-only effect, or a change in a side signal; inactive = no such curve, though single readings can be large or run the other way; the % refers to the signal ratio;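 also: cells stimulated with carbachol in lithium chloride buffer; plate controls were DMSO basal wells for no effect and reference inhibitor wells for full effect; higher means more IMPase inhibition seen as more IP1 and lower FRET ratio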
Target sequence (P97697 whole entry, looked up): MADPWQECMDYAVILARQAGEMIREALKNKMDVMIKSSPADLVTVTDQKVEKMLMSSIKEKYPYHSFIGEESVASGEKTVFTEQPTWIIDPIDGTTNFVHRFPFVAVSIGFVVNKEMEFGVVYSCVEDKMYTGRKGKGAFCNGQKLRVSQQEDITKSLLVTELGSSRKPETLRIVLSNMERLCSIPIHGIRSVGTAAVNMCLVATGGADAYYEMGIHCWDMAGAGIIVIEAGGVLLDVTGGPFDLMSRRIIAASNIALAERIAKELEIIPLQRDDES
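Carbachol-driven Gq signalling in CHO-M1 cells (2000/well) generates IP1. Compounds that block IMPase raise IP1 and so reduce the FRET signal from Eu-anti-IP1 and d2-IP1 after a 10 min room-temperature lysis.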
HPGD inh: HPGD (human) dehydrogenase inhibition; P15428; purified HPGD, NADH fluorescence kinetic, PGE2 substrate; Potency, µM, without a hit: top-dose activity change, negative = inhibition, actives largely listed as inhibitors; hit rate 4.3% among 150,000; active = well fitted inhibition curve with a large enough effect, not every such curve was filed as active; inconclusive = small, poorly fitted or top-dose-only effect, or another doubt; inactive = no such curve, though single readings can be large or run the other way; also: potency is read from the fitted curve at half-maximal effect; % is scaled to controls: 0 for no effect and ±100 for the full control effect
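NADH formation kinetics: reaction with 30 uM PGE2 and 1 mM NAD+ (final), 20 nM enzyme, Tris-HCl pH 8 with Tween 20, after 15 min compound preincubation at room temperature. Fluorescence change, last versus first of five reads.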
IMPase Li inh: membrane-permeable IMPase blocker, potentiated with lithium; hit rate 0.35% among 210,000; Potency, µM (highest dose often 59.4 µM), for inactives: top-dose activity, negative = IMPase inhibition, most hits filed as inhibitors; CHO-M1 cells, IP1 TR-FRET (IP-One), carbachol + lithium; AID 1457;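 also: IP1 builds up when IMPase is blocked and the TR-FRET signal falls; potency is read from the fitted curve at half-maximal effect; plate controls were basal vehicle for no effect and high inhibitor control for full effect; nearly all actives have a fitted effect of over 50% in size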
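CHO cells stably expressing M1 receptor (2000/well, cultured 16–30 h) treated 30 min at 37C with compound plus low lithium. Cytosolic IP1 by TR-FRET (665/620 ratio and 620 channel) after 10 min lysis; AC50 by Hill fit.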
HTT ATP protect: cytoprotection in Huntington HTT-Q103 PC12 cell model. hit rate 0.14% among 230,000. Potency, µM (series often up to 56.4 µM), for the others: cytoprotection (ATP increase), hits mostly activators. PC12 HTT-Q103 induced, cytoprotection, ATP luminescence, 40 h. AID 1471; also: potency is read from the fitted curve at half-maximal effect; % of control where 0% means no effect; nearly all actives have a fitted effect of over 45% in size
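Compounds added alongside 100 nM tebufenozide, which induces toxic Q103 huntingtin exon 1-GFP in stable PC12 cells; surviving cells quantified by luminescent ATP measurement. Medium: phenol red-free DMEM, 5% equine and 5% calf serum.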
Active calls of the source: *; [ ] = dose if it differs, or a comment. Unless noted, calls follow the shape of the dose curve; as a rule, active = well fitted curve in the direction sought with a large enough effect; inconclusive = small, poorly fitted or top-dose-only effect, or another doubt; inactive = no such curve, though single readings can be large; an effect the other way counts as inactive or inconclusive.

What do the screens show for `O=C(O)CSCc1ccc(Cl)cc1`?
HTT aggregate: -5%; ALDH1A1 block: 14%; IMPase cell inh: 0; HPGD inh: 0%; IMPase Li inh: 7%[38.3 µM]; HTT ATP protect: 8%

Results for Cc1ccc(O)c(C2=NNC(c3ccc(Cl)cc3)C2)c1 (stereo not drawn) ?
HTT aggregate: 1%[9.22 µM]; HTT ATP protect: 18%[10 µM]

What do the screens show for `CCN1CCN(Cc2ccc(NC(=O)c3ccc(C)c(NC(=O)c4nccnc4N)c3)cc2C(F)(F)F)CC1`?
HTT aggregate: 2.8µM*; HTT ATP protect: 4%[10 µM]

What do the screens show for `COC(=O)N1C2(C=CC1(C)C(=O)NCc1ccc(N(C)C)cc1)CCCCC2` (stereo not drawn)?
ALDH1A1 block: 25µM*; HPGD inh: -2%; IMPase Li inh: 2%; HTT ATP protect: 23%

Results for CC(C)Cn1c2c(c(O)c(C(=O)Nc3ncccc3O)c1=O)CCCC2 ?
HTT aggregate: inconclusive; ALDH1A1 block: 7.9µM*; IMPase cell inh: 1; HPGD inh: -8%; IMPase Li inh: -7%[38.3 µM]; HTT ATP protect: 6%[10 µM]

What do the screens show for `CC(=O)Oc1cc(-c2coc3cc(OC(C)=O)c(OC(C)=O)c(OC(C)=O)c3c2=O)cc(OC(C)=O)c1OC(C)=O`?
ALDH1A1 block: inconclusive; HPGD inh: 7.9µM*; IMPase Li inh: 14%

Results for O=[N+]([O-])c1ccccc1-c1ccc(/C=N/n2cnnc2)o1 ?
HTT aggregate: 11%; ALDH1A1 block: -10%; IMPase cell inh: -3; HPGD inh: 16µM*; IMPase Li inh: -3%[38.3 µM]; HTT ATP protect: 7%

Results for COc1cccc(-n2nc3c(=S)[nH]nc(C)c3c2C)c1 ?
HTT aggregate: -3%; ALDH1A1 block: 12%; IMPase cell inh: -14; HPGD inh: -8%; IMPase Li inh: inconclusive; HTT ATP protect: -17%

What do the screens show for `OB(O)c1cc2ccccc2o1`?
ALDH1A1 block: -12%; HPGD inh: -12%; IMPase Li inh: -5%; HTT ATP protect: -64%

How did Cc1c(Cl)cccc1NC(=O)C(C)N(c1ccccc1)S(C)(=O)=O (stereo not drawn) do in these assays?
IMPase cell inh: 7

What do the screens show for `c1ccc(CCCNc2nnnc3ccccc23)cc1`?
ALDH1A1 block: -3%[13.5 µM]; HPGD inh: -5%; IMPase Li inh: 0%; HTT ATP protect: -2%[10 µM]

What do the screens show for `Cc1noc(C)c1C(=O)N1CCC[C@@]2(CCN(c3ccccc3)C2)C1`?
ALDH1A1 block: -4%; HPGD inh: -3%; IMPase Li inh: 8%; HTT ATP protect: 6%

What do the screens show for `C[C@H](CCC(=O)NN)[C@@H]1CC[C@@H]2[C@H]3CC[C@H]4C[C@@H](O)CC[C@@]4(C)[C@@H]3CC[C@]21C`?
ALDH1A1 block: -8%[13.5 µM]; HPGD inh: -9%; IMPase Li inh: 9%; HTT ATP protect: -2%[10 µM]

Results for [ClH+][Cu][ClH+].[Cu].[OH2+]c1ccc2ccccc2c1CN1CCCCC1.[OH2+]c1ccc2ccccc2c1CN1CCCCC1 ?
ALDH1A1 block: 1.8µM*; HPGD inh: -13%; IMPase Li inh: -11%

What do the screens show for `COc1ccc(/C=N/NC(=O)c2cccc(NC(=O)c3ccccc3Cl)c2)cc1OC`?
HTT aggregate: -18%; ALDH1A1 block: 4µM*; IMPase Li inh: 1%; HTT ATP protect: -71%

What do the screens show for `OC(CNCC(c1ccco1)N1CCCCC1)c1ccccc1` (stereo not drawn)?
HTT aggregate: 5%; ALDH1A1 block: 18µM*; IMPase cell inh: 4; HPGD inh: 2%; IMPase Li inh: 26%[38.3 µM]; HTT ATP protect: 12%[10 µM]

What do the screens show for `CO/N=C(/C)CCC(=O)OC[C@@H]1O[C@H](C#Cc2ccccc2)C=C[C@@H]1Oc1ccc(C)cc1`?
ALDH1A1 block: 1%[13.5 µM]; HTT ATP protect: -43%[10 µM]

What do the screens show for `COC(=O)NCCOc1nc(N(C)C)nc(N(C)C)n1`?
HTT aggregate: 3%; ALDH1A1 block: -2%; IMPase cell inh: 2; HPGD inh: -11%; IMPase Li inh: 5%[38.3 µM]; HTT ATP protect: 3%

What do the screens show for `Cc1ccc(S(=O)(=O)NCCNC(=O)c2ccccc2)cc1`?
HTT aggregate: 9%; ALDH1A1 block: -4%; IMPase cell inh: 3; HPGD inh: -4%; IMPase Li inh: -3%[38.3 µM]; HTT ATP protect: 10%

How did COC(=O)C/C=C\[C@@H](C)[C@@H](/C=N\O[C@@H](C)c1cc(-c2c(C)cc(C)cc2C)no1)OC do in these assays?
ALDH1A1 block: 4%[13.5 µM]; HTT ATP protect: -2%[10 µM]

Results for CCOC(=O)CSC1=NC(=O)/C(=C\c2ccc(Cl)cc2)S1 ?
HTT aggregate: 11%; ALDH1A1 block: 20µM*; IMPase cell inh: -4; HPGD inh: 2.2µM*; IMPase Li inh: 30%[38.3 µM]; HTT ATP protect: -13%

What do the screens show for `N#Cc1c(-c2ccc(Br)cc2)cc(-c2cccnc2)nc1N`?
HTT aggregate: -8%; ALDH1A1 block: 2%; HPGD inh: -11%; IMPase Li inh: 22µM*; HTT ATP protect: -13%[10 µM]

How did CC1CCN(c2[nH]c(=S)c(C#N)c3c2CCCC3)CC1 do in these assays?
HTT aggregate: inconclusive; ALDH1A1 block: 10µM*; IMPase cell inh: -28; HPGD inh: 11µM*; IMPase Li inh: inconclusive; HTT ATP protect: 4%

Results for O=C(O)C1CCC(CNc2c(NC3CCCCC3)c(=O)c2=O)CC1 (stereo not drawn) ?
HTT ATP protect: 0%

What do the screens show for `Oc1ccc(NCc2ccccc2OCc2ccccc2F)cc1`?
HTT aggregate: -2%; ALDH1A1 block: 18µM*; IMPase cell inh: 15; HPGD inh: -23%; IMPase Li inh: 11%[38.3 µM]; HTT ATP protect: -78%

What do the screens show for `CC(Sc1nc(-c2ccccc2)cc(C(F)(F)F)n1)C(=O)N1CCCC1` (stereo not drawn)?
HTT aggregate: 12%; ALDH1A1 block: 12%; IMPase cell inh: 9; HPGD inh: -14%; IMPase Li inh: 4%; HTT ATP protect: 10%[10 µM]

Results for COc1ccc(CNc2ncnc3ccc(-c4cccc(C#N)c4)cc23)c(OC)c1 ?
ALDH1A1 block: inconclusive; IMPase Li inh: 13%; HTT ATP protect: -99%

How did O=C(COC(=O)CCc1nc2ccccc2n1-c1ccccc1)Nc1ccc(N2CCCCC2)cc1 do in these assays?
HTT aggregate: -1%; ALDH1A1 block: 6%; IMPase cell inh: -3; HTT ATP protect: 3.2µM*

Results for Cc1nonc1C1CCCN1Cc1cn[nH]c1-c1ccc(-c2ccccc2)cc1 (stereo not drawn) ?
HTT aggregate: 9%[9.22 µM]; ALDH1A1 block: 7.1µM*; IMPase Li inh: 10%; HTT ATP protect: 12%[10 µM]

Results for COC(=O)[C@@H]1C[C@@H]2CC[C@@H](O)C[C@@H]2N1Cc1ccc(C)s1 ?
ALDH1A1 block: 2%; HPGD inh: -8%; IMPase Li inh: -11%; HTT ATP protect: -11%

What do the screens show for `CCCC(C)NC(=O)c1ccc2[nH]c3c(c2c1)CC(C)CC3` (stereo not drawn)?
HTT aggregate: 5%; ALDH1A1 block: 16µM*; IMPase cell inh: -3; HTT ATP protect: -7%
